Only some compounds are listed: those with a hit (about 3.6% of all), similar ones and a draw of the others.
TGFb SMAD3 inh = qHTS for Inhibitors of TGF-b. HepG2 CAGA-GFP TGF-b/SMAD3 reporter, GFP fluorescence, 18 h; TGF-beta stimulated, 500 pg/mL final. Potency, µM (titrated, usually from 46.1 µM), for the others: at the highest dose activity, negative = inhibition, usual class: inhibitors. 1.2% of 410,000 active. AID 588855, 2011; note: % is set by controls: 0 for no effect and ±100 for the full control effect; nearly all actives have a fitted effect of over 65% in size
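GFP signal (ex488/em500-530) from TGF-beta-stimulated HEPG2 CAGA-GFP cells, 500 pg/mL final, 18 h at 37 degrees C in DMEM plus 1% FBS, normalized to unstimulated and DMSO-stimulated controls.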
HepG2 tox = qHTS for Inhibitors of TGF-b: Cytotox Counterscreen. HepG2 CAGA-GFP viability, ATP luminescence, 18 h. Potency, µM (titrated, usually from 46.1 µM), inactives show top-dose activity change, negative = cytotoxicity, hits mostly cytotoxic. 0.76% of 410,000 active. AID 588856, 2011
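HepG2 CAGA-GFP cells (1000/well, DMEM with 1% FBS) received compound, then TGF-beta at 500 pg/mL final, and were incubated 18 hours at 37 degrees C. Viability was read by CellTiter-Glo luminescence. Media-only wells were set as complete cell-killing and DMSO as no toxicity.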
Nrf2 activator = qHTS of Nrf2 Activators. Potency, µM (titrated, usually from 46.1 µM), without a hit: top-dose activation, usual class: activators. AID 624171, 2012. 0.31% of 410,000 active. AREc32 ARE-luciferase reporter (MCF7-derived line), luminescence, 24 h; note: % of control where 0% means no effect; nearly all actives have a fitted effect of over 65% in size
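ARE activation measured as luciferase luminescence (Steady-Glo, 30 min RT) in AREc32_Fluc cells after 24 hr compound exposure at 37 deg C, 5% CO2; cells seeded overnight at 1000/well in OPTI-MEM, 5% FBS.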
Nrf2 block = Nrf2 qHTS screen for inhibitors; 2.1% of 360,000 active; Potency, µM (titrated, usually from 46 µM), for inactives: top-dose activity change, negative = inhibition, most hits filed as inhibitors; A549 ARE-Fluc reporter, luciferase luminescence, 18-24 h; AID 504444, 2011; note: % is set by controls: 0 for no effect and ±100 for the full control effect; nearly all actives have a fitted effect of over 60% in size
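A549 ARE_Fluc cells (5000/well, 5% FBS OPTI-MEM) pre-incubated 2 h, then treated with compounds 18-24 h at 37C/5% CO2 in concentration-response. CellTiter-Fluor viability read first; BugLite luciferase luminescence after 15 min at room temperature gives Nrf2 activity.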
A549 tox-1 = Nrf2 qHTS screen for inhibitors: counterscreen for cytotoxicity. 0.16% of 390,000 active. Potency, µM (series often up to 46 µM), for the others: at the highest dose activity change, negative = cytotoxicity, usual class: inhibitors. A549 ARE-Fluc cells, CellTiter-Fluor viability, 18-24 h. AID 504648, 2011; note: % is set by controls: 0 for no effect and ±100 for the full control effect
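Cytotoxicity counterscreen: CellTiter-Fluor fluorescence was measured in A549 ARE_Fluc cells after 18-24 h of compound exposure in a concentration series. The subsequent BugLite luminescent read reports ARE-luciferase activity.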
FLuc enzyme inh = Nrf2 qHTS screen for inhibitors: Purified Fluc Biochemical Counterscreen for Hit Validation. shares compounds with Nrf2 block. AID 720522, 2013. Potency, µM (titrated, usually from 57.5 µM), for inactives: top-dose activity change, negative = inhibition, hits mostly inhibitors. 4% of 1,400 active. purified firefly luciferase, luminescence inhibition; note: % is set by controls: 0 for no effect and ±100 for the full control effect; nearly all actives have a fitted effect of over 65% in size
Target sequence (P08659 whole entry, looked up): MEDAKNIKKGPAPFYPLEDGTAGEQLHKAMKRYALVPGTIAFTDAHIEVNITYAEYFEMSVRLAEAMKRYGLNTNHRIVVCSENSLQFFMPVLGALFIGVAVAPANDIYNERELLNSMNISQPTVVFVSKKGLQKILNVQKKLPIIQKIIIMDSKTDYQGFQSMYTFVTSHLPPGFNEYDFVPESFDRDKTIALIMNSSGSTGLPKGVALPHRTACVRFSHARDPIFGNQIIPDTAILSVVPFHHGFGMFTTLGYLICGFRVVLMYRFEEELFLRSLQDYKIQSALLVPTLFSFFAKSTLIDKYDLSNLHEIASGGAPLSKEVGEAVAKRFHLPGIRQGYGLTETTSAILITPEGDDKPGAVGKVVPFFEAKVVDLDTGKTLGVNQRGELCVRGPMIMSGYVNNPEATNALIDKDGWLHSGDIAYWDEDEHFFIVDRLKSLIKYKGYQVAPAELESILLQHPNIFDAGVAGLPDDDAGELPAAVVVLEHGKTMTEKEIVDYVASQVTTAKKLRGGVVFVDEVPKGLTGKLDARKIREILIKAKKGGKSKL
A549 tox-2 = Nrf2 qHTS screen for inhibitors: A549 ARE-Fluc Cytotoxicity Counterscreen for Hit Validation; shares compounds with Nrf2 block; A549 ARE-Fluc cells, cytotoxicity counterscreen; Potency, µM (doses to about 46.1 µM), without a hit: at the top dose activity change, negative = cytotoxicity, usual class: inhibitors; 2% of 1,400 active;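 note: cells exposed to compounds for 18 to 24 hours; % is set by controls: 0 for no effect and ±100 for the full control effect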
ARE-Fluc inh = Nrf2 qHTS screen for inhibitors: Nrf2 A549 ARE-Fluc Confirmation Assay for Hit Validation | shares compounds with Nrf2 block | A549 ARE-firefly luciferase reporter, luminescence | Potency, µM (series often up to 46.1 µM), without a hit: top-dose activity change, negative = inhibition, most hits filed as inhibitors | 74% of 1,400 active | AID 720524, 2013; note: % is set by controls: 0 for no effect and ±100 for the full control effect; nearly all actives have a fitted effect of over 65% in size
Numbers without * were called inactive; ? = inconclusive; . = not tested or not shown. Calls come from the whole dose curve; as a rule, active = well fitted curve in the direction sought with a large enough effect; inconclusive = small, poorly fitted or top-dose-only effect, or another doubt; inactive = no such curve, though single readings can be large; an effect the other way counts as inactive or inconclusive. Potency is the fitted concentration of half-maximal effect.

SMILES	TGFb SMAD3 inh	HepG2 tox	Nrf2 activator	Nrf2 block	A549 tox-1	FLuc enzyme inh	A549 tox-2	ARE-Fluc inh
CN(c1ccccc1)c1nc(C#N)nc(N2CCOCC2)n1	-3%	-24%	.	8.2µM*	-8%	-23%	-12%	?
CN(Cc1ccc(F)cc1)C(=O)c1cccc(S(=O)(=O)N2CCN(Cc3ccccc3)CC2)c1	-21%	-10%	0%	?	1%	.	.	.
Cc1cccc(Cl)c1NC(=O)N1CCCN(c2nc3ccc(Cl)cc3s2)CC1	14µM*	-63%	7%	9.2µM*	?	-16%	-30%	9.2µM*
COc1cccc(-c2ncc3ccccc3c2COC(=O)N2CCOCC2)c1	21%	-10%	1%	-8%	-10%	.	.	.
CCCC(=O)Nc1ccc2nn(-c3ccc(OC)cc3)nc2c1	-9%	-24%	3%	?	-10%	.	.	.
O=S(=O)(c1ccc2c(c1)OCCO2)N1CCN(c2ncnc3sccc23)CC1	?	-15%	9%	2.3µM*	-29%	0%	2%	.
C=CCSC1=N/C(=C\c2sccc2C)C(=O)S1	-16%	-19%	4%	2%	-13%	.	.	.
COc1cc(NC(=O)CSc2nc(-c3ccco3)cc(C(F)(F)F)n2)cc(OC)c1OC	?	2%	0%	9.2µM*	-14%	5%	-12%	?
Cc1cc(NC(=O)c2c(F)cccc2F)n(-c2nc3ccccc3[nH]2)n1	?	-50%	-2%	?	?	.	.	.
O=C(Oc1ccc(N(Cc2cccs2)C2=NS(=O)(=O)c3ccccc32)cc1)c1ccccc1Cl	-15%	-65%	-1%	1µM*	-5%	-2%	-1%	3.7µM*
Cc1c(Cl)cccc1NC(=O)Cn1cc(C(=O)C2CCCCC2)c2ccccc21	?	-45%	0%	2.9µM*	-21%	0%	-16%	.
Nc1ccc(-c2cc3ccccc3oc2=O)cc1	13%	-26%	-2%	1.3µM*	-1%	8.5µM*	-1%	1.5µM*
COc1cc(OC)c(/C=C/c2c3ccccc3cc[n+]2C)c(OC)c1	10µM*	-22%	.	.	.	1%	?	2.1µM*
N#Cc1ccc(N2CCN(c3ccc(F)cc3)CC2)cc1	7%	-6%	0%	?	1%	3%	2%	9%
COc1ccc(NC(=O)COC(=O)c2cc(OC)c(OC)cc2NC(=O)c2ccco2)cc1OC	-1%	3%	-1%	5.8µM*	.	-26%	-15%	-23%
O=C(Cn1cc([N+](=O)[O-])cn1)NCc1ccccc1Cl	-3%	16%	0%	10%	-1%	.	.	.
Oc1[nH]c2ccc(Br)cc2c1N=NC(=S)N1CCOCC1	?	-30%	-2%	?	?	.	.	.
Nc1nncn1C(=O)c1ccc(Cl)cc1Cl	11%	-2%	-2%	1.6µM*	-1%	-10%	-20%	.
CCOc1ccc(S(=O)(=O)Nc2cnc3ccccc3c2)cc1	0%	-8%	0%	4.1µM*	-11%	0%	0%	6.5µM*
CC(=O)c1c(C)[nH]c(C(=O)OCc2c(F)cccc2Cl)c1C	?	-15%	0%	5.2µM*	-12%	-1%	3%	15µM*
Cc1ccc(C(=O)Oc2coc(CSc3nnc(NC(=O)c4cccs4)s3)cc2=O)cc1	-26%	-1%	-1%	6.5µM*	-1%	?	1%	4.6µM*
CC1(C)CC(N2CCCCC2)=CC(=[N+]2CCCCC2)C1	0%	-16%	0%	2.3µM*	-21%	2%	-13%	9.2µM*
Cc1c(C(=O)O)sc2nc(SCC(=O)Nc3ccc(S(=O)(=O)NC(C)(C)C)cc3)[nH]c(=O)c12	19%	6%	-1%	11%	1%	.	.	.
COc1ccc2c(C(=O)NCc3ccc4c(c3)OCO4)c(-c3ccc(S(C)(=O)=O)cc3)sc2c1	-5%	-3%	0%	7.3µM*	?	-2%	?	16µM*
Cc1cc(C(=O)COC(=O)c2ccc(N)c([N+](=O)[O-])c2)c(C)n1-c1ccc2c(c1)OCO2	-20%	-2%	6%	5.8µM*	-11%	-6%	-4%	?
SMILES	TGFb SMAD3 inh	HepG2 tox	Nrf2 activator	Nrf2 block	A549 tox-1	FLuc enzyme inh	A549 tox-2	ARE-Fluc inh
O=C1CC(c2ccco2)Cc2[nH]c(=O)c(C(=O)Nc3ccccc3)cc21 (centres undefined)	6%	-11%	.	.	.	-17%	-10%	?
O=C(CCN1CCCCCC1)c1ccccc1	0%	-3%	1%	9%	-3%	.	.	.
CCn1cc(CNC(=O)c2ccc3nc(Cc4ccc(OC)cc4)oc3c2)cn1	-12%	-4%	1%	?	-8%	.	.	.
CCSc1nnc(NC(=O)CCNS(=O)(=O)c2cc(Br)cnc2N)s1	?	-19%	0%	5%	-4%	.	.	.
CC1(C(=O)NS(=O)(=O)c2ccccc2)CCN1C(=O)Cc1cccc2ccccc12 (centres undefined)	13%	2%	-1%	.	.	.	.	.
O=C(/C=C/c1ccccc1)NC(NC(=S)Nc1ccc(Cl)cc1)C(Cl)(Cl)Cl (centres undefined)	?	-39%	3%	6.5µM*	?	?	?	5.2µM*
CC1(C)CC2CC(C)(CN2S(=O)(=O)c2ccc(C(=O)Nc3ccc(Cl)c(S(=O)(=O)N4CCOCC4)c3)cc2)C1 (centres undefined)	?	3%	1%	5.2µM*	-11%	-1%	-11%	7.3µM*
Brc1ccc(OCc2nc3ccccc3[nH]2)cc1	8%	-10%	5%	?	-2%	.	.	.
O=C(C1CCCO1)N1CCN(C(=S)Nc2ccccc2)CC1 (centres undefined)	0%	8%	0%	-2%	6%	.	.	.
